# Screens: PubChem BioAssay, National Center for Advancing Translational Sciences (NCATS)
# Shown are actives, neighbours in structure and some others; about 19% of the full set was active somewhere.
# TGFb inhibitor: qHTS for Inhibitors of TGF-b. HepG2 CAGA-GFP TGF-b/SMAD3 reporter, GFP fluorescence, 18 h; TGF-beta stimulated, 500 pg/mL final. Potency, µM (titrated, usually from 46.1 µM), without a hit: at the top dose activity, negative = inhibition, hits mostly inhibitors. 410,000 tested, 1.2% active. AID 588855, 2011; also: potency is read from the fitted curve at half-maximal effect; % is scaled to controls: 0 for no effect and ±100 for the full control effect; nearly all actives have a fitted effect of over 65% in size
#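 Inhibition of TGF-beta-driven CAGA-GFP reporter expression in HEPG2 cells is measured by cellular GFP fluorescence after 18 h stimulation with 500 pg/mL recombinant TGF-beta in 1% FBS medium at 37 degrees C.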
# ASM inhibitor: Inhibitors of Secretory Acid Sphingomyelinase (S-ASM): qHTS | AID 504937, 2011 | 340,000 tested, 0.006% active | placental ASM, HMU-PC fluorogenic substrate, 60 min | Potency, µM (titrated, usually from 57.5 µM), inactives show at the top dose activity change, negative = inhibition, hits mostly inhibitors | Sphingomyelin phosphodiesterase (Homo sapiens), P17405; also: potency is read from the fitted curve at half-maximal effect
# Target sequence (P17405 47-631 limits assumed): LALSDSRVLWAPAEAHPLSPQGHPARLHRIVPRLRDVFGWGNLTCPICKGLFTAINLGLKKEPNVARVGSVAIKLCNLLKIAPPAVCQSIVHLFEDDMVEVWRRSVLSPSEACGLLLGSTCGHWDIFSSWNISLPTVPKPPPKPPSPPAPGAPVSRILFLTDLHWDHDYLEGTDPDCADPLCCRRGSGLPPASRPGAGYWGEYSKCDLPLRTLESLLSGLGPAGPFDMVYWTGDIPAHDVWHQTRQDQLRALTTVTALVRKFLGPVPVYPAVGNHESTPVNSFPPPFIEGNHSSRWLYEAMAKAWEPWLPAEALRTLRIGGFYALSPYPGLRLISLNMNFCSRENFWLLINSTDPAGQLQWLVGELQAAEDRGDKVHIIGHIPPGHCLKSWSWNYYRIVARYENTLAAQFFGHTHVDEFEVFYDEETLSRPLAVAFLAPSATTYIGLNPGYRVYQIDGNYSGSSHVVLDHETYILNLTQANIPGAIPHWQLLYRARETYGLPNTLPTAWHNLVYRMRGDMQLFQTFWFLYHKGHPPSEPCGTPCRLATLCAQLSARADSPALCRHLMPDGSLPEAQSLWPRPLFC
#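 HMU-PC0 cleavage (9 uM final) by human placental ASM, 60 min at 37 °C following 10 min compound exposure at RT; stopped at pH 10, fluorescence Ex 386/Em 447 nm.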
# IL1B secr inh: qHTS for Inhibitors of Inflammasome Signaling: IL-1-beta AlphaLISA Primary Screen; THP-1 LPS/ATP IL-1B secretion, AlphaLISA, 16 h; hits give low values; activity change, % at 57.5 µM; 360,000 tested, 4.7% active; in the data active = activity change below about -50%; inconclusive = mostly about -30% to -49%; also: % is scaled to controls: 0 for no effect and ±100 for the full control effect
#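 THP-1 cells pretreated 1 hr with compounds (up to 57.5 uM final), then stimulated with LPS (250 ng/mL final) plus ATP (1.25 mM final); secreted IL-1B measured by AlphaLISA after 16 hr, decreased signal indicating inhibition.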
# HepG2 tox: qHTS for Inhibitors of TGF-b: Cytotox Counterscreen; HepG2 CAGA-GFP viability, ATP luminescence, 18 h; Potency, µM (top dose mostly 46.1 µM), for the others: top-dose activity change, negative = cytotoxicity, hits mostly cytotoxic; 410,000 tested, 0.76% active; also: potency is read from the fitted curve at half-maximal effect
#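 HepG2 CAGA-GFP cells (1000/well, DMEM with 1% FBS) received compound, then TGF-beta at 500 pg/mL final, and were incubated 18 hours at 37 degrees C. Viability was read by CellTiter-Glo luminescence. Media-only wells were set as complete cell-killing and DMSO as no toxicity.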
# TDP1 cell noCPT: qHTS for Inhibitors of human tyrosyl-DNA phosphodiesterase 1 (TDP1): qHTS in cells in absence of CPT; Potency, µM (series often up to 46.2 µM), for inactives: top-dose activity change, negative = growth inhibition, actives largely listed as inhibitors; 420,000 tested, 15% active; DT40 Tdp1-/- hTDP1 cells, no CPT, ATP luminescence, 48 h; also: potency is read from the fitted curve at half-maximal effect; % is scaled to controls: 0 for no effect and ±100 for the full control effect; nearly all actives have a fitted effect of over 55% in size
#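 No-CPT arm: Tdp1-/-;hTDP1 DT40 cells (400/well) plus compounds, incubated ≥48 hr at 37 °C. Readout CellTiter-Glo luminescence.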
# TDP1 cell CPT: qHTS for Inhibitors of human tyrosyl-DNA phosphodiesterase 1 (TDP1): qHTS in cells in presence of CPT; 420,000 tested, 12% active; AID 686979, 2013; Potency, µM (series often up to 46.2 µM), for inactives: at the highest dose activity change, negative = growth inhibition, actives largely listed as inhibitors; chicken DT40 Tdp1-/-;hTDP1 cells + 20 nM CPT, ATP luminescence, 48 h; also: potency is read from the fitted curve at half-maximal effect; % is scaled to controls: 0 for no effect and ±100 for the full control effect; nearly all actives have a fitted effect of over 55% in size
#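 Cell growth measured by CellTiter-Glo luminescence after a minimum 48 h, 37 C compound exposure with 20 nM CPT in Tdp1-knockout DT40 cells stably expressing hTDP1, seeded 400/well; qHTS titration format.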
# Starred values were filed as active, the others as inactive; i = inactive; ? = inconclusive; . = no result given; [ ] = remark or other dose. Unless noted, calls follow the shape of the dose curve; as a rule, active = well fitted curve in the direction sought with a large enough effect; inconclusive = small, poorly fitted or top-dose-only effect, or another doubt; inactive = no such curve, though single readings can be large; an effect the other way counts as inactive or inconclusive.
SMILES,TGFb inhibitor,ASM inhibitor,IL1B secr inh,HepG2 tox,TDP1 cell noCPT,TDP1 cell CPT
CN(CCOc1ccccc1)S(=O)(=O)c1ccccc1C#N,20%,-3%,21,-12%,-14%,4%
Cc1cc2c(c(-c3ccc(Cl)cc3)c1)OC(CNC(=O)Cc1c(C)noc1C)C2 (stereo unspecified),.,.,.,.,-18%,0%[9.04 µM]
Cc1cc(C)c(S(=O)(=O)N2CCN(C(=O)c3ccc4c(c3)OCO4)CC2)c(C)c1,?,-3%,-60*,-36%,?,-20%
C=CCn1c(SCC(C)=O)nc2scc(-c3ccco3)c2c1=O,-1%,-3%,-5,-11%,13µM*,?
Cc1nc(-c2ccccc2)nc2[nH]ccc(=O)c12,19%,3%,41,-10%,-5%,13%
CC(C)c1ccc(Nc2cc(C(=O)NCCCN(C)Cc3ccccc3)c3ccccc3n2)cc1,-10%,.,.,-18%,?,9.2µM*
CCN(C(=O)c1cccc(Br)c1)c1ccccc1,-7%,-2%,-9,-5%,-25%,0%
O=C(Nc1nnc(-c2ccncc2)o1)c1ccc(Br)s1,-17%,-1%,50,-49%,13µM*,15µM*
COc1ccccc1CNc1nc(NCCNC(C)=O)c2sccc2n1,33%,.,87,-13%,?,?
Cc1c(Cl)cccc1NC(=O)CCN1CCOCC1,8%,2%,1,6%,-2%,-14%
CCOc1nc2c(c(=O)n(C)c(=O)n2C)n1Cc1ccccc1Cl,-24%,-3%,15,-19%,12µM*,16µM*
CN1c2ccc(Cl)cc2-c2nc(SCC(=O)NCc3ccc(F)cc3)ncc2S1(=O)=O,24%,.,.,9%,-10%,-18%
Cc1cccc(-c2noc(CNS(=O)(=O)c3ccccc3)n2)c1,-5%,-1%,-9,-8%,5%,4%
COc1cccc(/C=C/c2ccc3cccc(O)c3n2)c1,0%,1%,?,-8%,7.3µM*,?
CN(C)C(=O)/C(=C\c1cccc(Oc2ccccc2)c1)NC(=O)c1ccccc1,-11%,2%,-9,-22%,?,16µM*
C=CCCc1ccc(C#N)c(SCc2c(C(=O)OCC)c3cc(OC(C)=O)c(Br)cc3n2C)n1,?,-3%,12,-1%,29µM*,21µM*
CC1=C(C(=O)OCC(C)C)C(c2cc3c(cc2Br)OCO3)NC(=O)N1C (stereo unspecified),?,-1%,-7,-30%,?,18µM*
O=C(c1ccc(C(F)(F)F)cc1)N(CCCn1ccnc1)C(c1ccccn1)c1nc2ccccc2[nH]1 (stereo unspecified),-3%,.,28,-8%,-16%,-17%
O=C(Nc1ccc(S(=O)(=O)N2CCOCC2)cc1)c1ccc(Cl)s1,-28%,-11%,-21,-27%,?,23µM*
O=C(CCN1C(=O)/C(=C/c2ccccc2)SC1=S)N[C@@H](CO)Cc1ccccc1,?,-12%,-61*,4%,10µM*,18µM*
COc1ccc(CC(=O)Nc2nc(-c3cccnc3)cs2)cc1,-1%,4%,17,5%,26µM*,?
O=S(=O)(Nc1cccc(-c2ccc(N3CCOCC3)nn2)c1)c1ccc(F)cc1F,-8%,.,.,-14%,-20%,-25%
CN(C)c1ccc(N=Cc2ccco2)cc1,-29%,0%,1,-50%,5.2µM*,8.2µM*
COc1cc(OC)c2c(C)cc(=O)oc2c1C(CCN1CCCC(C)C1)c1ccc(N(C)C)cc1 (stereo unspecified),0%,.,.,-17%,.,.
COC(=O)c1cc(=O)nc(NN=C2c3ccccc3-c3ccccc32)s1,?,.,0,-40%,?,23µM*
SMILES,TGFb inhibitor,ASM inhibitor,IL1B secr inh,HepG2 tox,TDP1 cell noCPT,TDP1 cell CPT
Cc1ccc(C)c(S(=O)(=O)N2CCN(C(C)C(=O)Nc3ccccc3-c3ccccc3)CC2)c1 (stereo unspecified),-5%,1%,0,-17%,16µM*,?
CC(=O)Oc1ccc2c(=O)c(Oc3ccccc3[N+](=O)[O-])coc2c1,-24%,3%,16,-25%,?,-3%
Cc1cccc(NC(=O)CSc2nc(-c3cccc(C)c3)nc3c2Cc2c(CO)cnc(C)c2O3)c1,-4%,.,.,8%,-29%,?
Cc1nnc(N2CCN(c3ccccc3F)CC2)c2c1nnn2Cc1ccccc1Cl,0%,.,.,7%,?,15µM*
COc1ccc(C(=O)N2CCC[C@@]3(CCN(Cc4cc(C(F)(F)F)cc(C(F)(F)F)c4)C3)C2)cc1,.,.,.,.,?,-9%
OC(CNCCc1ccc(Cl)cc1)COc1cc(Cl)ccc1Cl (stereo unspecified),16µM*,-6%,-18,-105%,?,16µM*
Cc1cccc(NC(=O)CNC(=O)c2cc(C3CC3)nn2-c2ccccc2)c1C,0%,-1%,-28,-6%,?,-24%
COc1ccc(N(CCCN2C(=O)c3cccc4cccc(c34)C2=O)C(=O)c2cccc(OC)c2)cc1,-18%,-5%,-11,-2%,10µM*,13µM*
Cc1ccc2c(c1)C(=O)C(=O)N2CC(=O)OC(C)C,2%,-2%,13,8%,5.8µM*,5.2µM*
Cc1ccc(Cl)cc1N(C)C(=O)c1cn(C2CCCCC2)c(=O)c2c1c1ccccc1n2C,?,.,.,3%,?,?
COc1cccc(NC(=O)CN(c2ccccc2OC)S(=O)(=O)c2cccs2)c1,1%,-1%,3,-8%,21µM*,?
Cc1ccc(CN2CCC(Oc3cccc(C(=O)NCc4cccnc4)c3)CC2)o1,-7%,1%,0,-3%,0%,?
N=c1n(CCN2CCCC2)c2ccccc2n1CC(O)c1ccco1 (stereo unspecified),-2%,1%,-26,-3%,-13%,-26%
COc1ccc(S(=O)(=O)N2CCCCCC2)cc1C(=O)N(C)CCOc1ccccc1,?,3%,-5,0%,18µM*,?
CCC(C)Sc1ccc([C@@H]2[C@@H]3C(=O)N(C)C(=O)[C@@H]3[C@]3(C(=O)OC)CCCCN23)cc1OC (stereo partly specified),1%,-6%,0,-11%,18µM*,?
